Screening results deposited in PubChem BioAssay by The Scripps Research Institute Molecular Screening Center.
Shown are actives, neighbours in structure and some others; about 2.8% of the full set was active somewhere.
SMARCA2 activ: SMARCA2 (BRM) function activators, primary screen, cell-based, luminescence, high throughput | MG213 cells, MMTV-luciferase reporter, dexamethasone, overnight | activation, % at 9.1 µM | actives 1% (n = 370,000); in the data active = activation above about 7.8%;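 note: 0% = vehicle wells and 100% = reference activator wells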
MsrA inh: bovine MsrA enzyme inhibitors, primary screen, biochemical, absorbance, HTS; inhibition, % at 15.5 µM; actives 0.75% (n = 360,000); purified bovine MsrA, absorbance read-out; in the data active = inhibition above about 4.5%;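 note: 0% = vehicle wells with enzyme and 100% = reference inhibitor wells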
proKLK7 act: proKLK7 zymogen activators, primary screen, biochemical, fluorescence intensity; actives 0.9% (n = 370,000); purified proKLK7, EDANS-DABCYL substrate fluorescence; 100% is mature enzyme control, 0% vehicle; activation, % at 7 µM;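 active = activation above the mean of all tested compounds plus 3 SD, computed per campaign excluding outliers beyond control limits, cut at about 13% in these data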
Target sequence (P49862 whole entry, looked up): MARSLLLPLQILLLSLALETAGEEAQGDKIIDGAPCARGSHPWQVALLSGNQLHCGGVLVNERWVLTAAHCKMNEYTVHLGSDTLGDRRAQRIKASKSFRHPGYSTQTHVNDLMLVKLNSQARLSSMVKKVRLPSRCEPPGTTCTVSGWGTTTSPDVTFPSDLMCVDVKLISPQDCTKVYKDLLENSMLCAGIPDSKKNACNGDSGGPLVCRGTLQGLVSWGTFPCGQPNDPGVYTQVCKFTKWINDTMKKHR
MsrA act: bovine MsrA enzyme activators, primary screen, biochemical, absorbance, HTS; Methionine sulfoxide reductase A (Bos taurus); activation, % at 10.6 µM; purified bovine MsrA, absorbance read-out; actives 0.3% (n = 360,000); AID 602163, 2012; in the data active = activation above about 7.5%;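 note: 0% = vehicle and 100% = reference activator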
KLK7 act conf: proKLK7 zymogen activators, confirmation, biochemical, fluorescence intensity, triplicate; actives 68% (n = 3,200); activation, % at 7 µM; purified proKLK7, EDANS-DABCYL substrate fluorescence; scaled: vehicle 0, mature enzyme 100; shares compounds with proKLK7 act; AID 686949, 2013;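 active = activation, as change over the incubation, above the mean of all tested compounds plus 3 SD, cut at about 13% in these data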
EDANS interfere: EDANS-DABCYL substrate optical interference, artefact control for kallikrein-7 zymogen activator project, biochemical, fluorescence intensity, high throughput; activation, % at 7 µM; no enzyme, 4 h; solvent 0%, active enzyme control 100%; actives 80% (n = 3,200); AID 686952, 2013; shares compounds with proKLK7 act;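 active = activation above the all-compound mean plus 3 SD, ignoring values outside control-based bounds, cut at about 4.8% in these data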;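 note: value is the 4 h activation minus the activation read at time zero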
K7 EDANS ctr: EDANS fluorescence interference in dose response, no enzyme. EC50, µM. actives 20% (n = 250). EDANS-DABCYL peptide fluorescence interference. shares compounds with proKLK7 act. AID 720493;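 active = compounds that raise the fluorescence signal in this interference counterscreen, with EC50 at or below 10 µM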;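 note: intact quenched peptide substrate alone read at 355 nm excitation and 520 nm emission; signal is fluorescence gain from T0 to T4 after four hours at room temperature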
Active calls of the source: *; . = no result given; ! = not confirmed by another sample.

SMILES	SMARCA2 activ	MsrA inh	proKLK7 act	MsrA act	KLK7 act conf	EDANS interfere	others
Cc1cc(C(=O)NCc2cccnc2)cs1	.	.	.	-10	.	.
CCNC(=O)Nc1ccc2c(c1)c(=O)n(C)n2Cc1ccc(Cl)cc1	5	0	28*	-3	16*	26*
COCCn1c(=S)[nH]c2ccc(N(C)C)cc2c1=O	-1	3	48*	-6	76*	74*
CCOC(=O)c1cc2c(=O)n3ccccc3nc2n(Cc2ccco2)c1=NC(=O)c1cccc(OC)c1	0	0	29*	-3	42*	53*
CCOC(=O)c1cc2c(=O)n3cccc(C)c3nc2n(CC2CCCO2)c1=NC(C)=O (stereo not given)	1	0	15*!	-2	6	7.0*
Cc1nnc(C)n1N=Cc1ccc(O)cc1O	-4	.	-2	.	.	.
COc1ccc(NS(=O)(=O)c2cc([N+](=O)[O-])ccc2NN=Cc2ccccc2OCC(=O)O)cc1	0	0	1	-2	.	.
CCOC(=O)C1=C(O)/C(=C/c2ccc(OCC(=O)O)c(OCC)c2)SC1=Nc1ccc(C)cc1	3	4	-1	-4	.	.
CCN(CC(=O)Nc1c(F)cccc1F)C(=O)c1ccc(OC)c(S(=O)(=O)NC2CCCC2)c1	-3	-1	1	-7	.	.
Cc1nc2sc(C(=O)c3ccccc3)c(N)c2c(C)c1C	0	1	50*	-1	-18	0
CCCC(NC(=O)Cc1c(C)c2c(cc(C)c3c(C)coc32)oc1=O)C(=O)O (stereo not given)	2	2	26*	-2	-11	-12
C[C@H]1Cn2cnc(C(=O)Nc3ccccc3)c2C(=O)N1	-2	1	0	-1	.	.
COc1cccc2c1OCC(C(=O)Nc1nccs1)=C2	4	2	2	-5	.	.
CC(C)c1cccc(C(C)C)c1NC(=O)CCN1C(=O)NC2(CCCC2)C1=O	-1	-1	1	-4	.	.
CCOc1ccc(-c2noc(-c3ccncc3)n2)cc1OCC	-3	1	0	-2	.	.
O=C(O)C1OC(C(=O)O)C(C(=O)O)C1C(=O)O (stereo not given)	2	0	-1	-4	.	.
CCCc1cc(=O)oc2c(CN3CCCC3)c(O)ccc12	0	3	60*	-4	72*	69*
CN1CCCCC(NC(=O)c2cccc([N+](=O)[O-])c2)C1=O (stereo not given)	3	0	1	.	.	.
O=C(CNC(=O)c1ccccc1F)OCc1nc2ccccc2s1	6	0	0	-2	.	.
CN(/N=C/c1ccc([N+](=O)[O-])o1)c1ccccc1	2	1	0	-3	.	.
O=C1c2ccccc2NC(c2cccs2)N1NS(=O)(=O)c1ccccc1 (stereo not given)	-3	0	36*	-6	5	4.5*
CCCCN1C(C(=O)Nc2cc(C)on2)=C(O)c2ccccc2S1(=O)=O	-4	3	0	-3	.	.
CCOC(=O)CC(=O)CSc1nc(-c2cccnc2)ccc1C#N	3	3	84*	-8	286*	286*
Cc1cccn2c(=O)c3cc(C(=O)NC(C)C)c(=N)n(Cc4ccncc4)c3nc12	2	1	116*	4	32*	37*
CC(=O)NN1C(=O)c2ccccc2NC1c1ccccc1F (stereo not given)	-3	2	29*	-1	19*	18*
Cc1cc(N2CCC(N(C)C3CCCC3)CC2)nc2cc(O)ccc12	0	0	16*	-5	25*	31*
